Measurements taken from PubChem BioAssay (NCI).
This is part of a sample that, as a whole, favours compounds with a hit. Of some 83,000 tested, about 20% had one in any assay.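 Cell lines were cultured in 96-well plates, exposed to a single compound concentration, and assessed for percent growth 48 hours later.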 Values without a mark were called inactive. Activity calls are given as the source filed them. How the source made its calls: active means growth percent below 10; inactive means the rest.

These compounds were tested on NCI-H23 lung (assay: NCI-60 one-dose screen, 48 h (100 = growth as untreated, 0 = no growth, -100 = all killed)). Details: 10 µM unless noted.
`O=NN(Cc1cccnc1)C(=O)NC1CCCCC1` was tested, and the growth was 111%.
`FC(F)(F)c1cccc(CNC2CCN(CCc3ccccc3)CC2)c1` gave a growth of 71.6%.
With `COc1ccc(CCN2C(=O)/C(=C/c3ccc(C4Oc5ccccc5C5CC(c6cccc(OC)c6)=NN54)cc3)SC2=S)cc1` (stereo not drawn) the growth was 99.8%.
Work on `COc1cc(-c2c3c(cn2S(=O)(=O)c2ccccc2)-c2nc(N)sc2CC3)cc(OC)c1OC` yielded a growth of 44%.
For `CCC1=C[C@@H]2CN(C1)Cc1c([nH]c3ccccc13)[C@@](C(=O)OC)(c1cc3c(cc1OC)N(C)[C@H]1[C@@](O)(C(=O)OC)[C@H](OC(C)=O)[C@]4(CC)[C@@H]5C[C@@H]5CN5CC[C@]31[C@@H]54)C2`, the growth was 5.89% (active).
For `O=C(O)CCCN1C(=O)C2C3CCC(C3)C2C1=O` (stereo not drawn), the growth was 101%.
`CCOC(=O)CSc1c(-c2ccccc2)c2cc(Cl)ccc2[nH]c1=O` was tested, and the growth was 101%.
`COc1ccc(C2C3=C(COC3=O)N(CCO)c3cc4c(cc32)CCC4)cc1` (stereo not drawn) showed a growth of 87.2%.
For `Cc1c(C(=O)OCCO)cc(-c2ccc(Cl)cc2)n1-c1ccc(Cl)cc1Cl`, the growth was 77.6%.
In the case of `NC1C(N)C(N)C1N` (stereo not drawn), the growth is reported as 102%.
`Oc1[nH]c2ccccc2c1N=Nc1nnc2n1N=C(c1ccccc1)CS2` was tested, and the growth was 70%.
`O=NN(C(=O)NC1CCC(C(=O)O)CC1)C1CCC(C(=O)O)CC1` (stereo not drawn) was tested, and the growth was 106%.
For `Nc1ccc(-c2nn3c(CCC(=O)c4nc5ncccc5[nH]4)nnc3s2)c(O)c1`, the growth was 83.1%.
With `CCOc1ccc2c(c1)CN(Cc1ccc(Cl)cc1)CO2` the growth was 80.8%.
`CCN(CC)CCCNc1ccnc2cc3ccccc3cc12` was tested, and the growth was 83.3%.
`Cc1ccc2cccc(Oc3ccc(Nc4ncnc5onc(-c6ccccc6)c45)cc3)c2n1` gave a growth of 87.9%.
In the case of `CCCc1c(C)c2sc(=O)[nH]c2[nH]c1=O`, the growth is reported as 104%.
For `CC(C)[C@H](NC(=O)Cn1cc(C(=O)O)nn1)C(=O)O`, the growth was 97.3%.
`CC1CCCCN1CCCNC(=O)c1ccc2c(c1)sc1nc(-c3ccc(F)cc3)cn12` (stereo not drawn) showed a growth of 92.1%.
Compound `CN(C)c1ccc(/C=C/c2ccnc3c(O)cccc23)cc1` has a growth of 34.8%.
Work on `NC(=O)CSc1nc(-c2ccc(F)cc2)cc(-c2ccco2)n1` yielded a growth of 98.7%.
Compound `Clc1ccc(COc2ccc(Nc3ncnc4onc(-c5ccccc5)c34)cc2)cc1` has a growth of 87.1%.
Compound `O=S1(=O)N(Cc2ccccc2)[C@@H](Cc2ccccc2)C2O[C@H]2[C@H](Cc2ccccc2)N1Cc1ccccc1` (stereo partly drawn) has a growth of 37.6%.
With `COc1cc(/C=C2\CN(C)C/C(=C\c3cc(CN4CCCC4)c(O)c(OC)c3)C2=O)cc(CN2CCCC2)c1O` the growth was 52.2%.
For `COc1cc(/C=C2\CN(S(=O)(=O)c3ccccc3)C/C(=C\c3cc(CN4CCCC4)c(O)c(OC)c3)C2=O)cc(CN2CCCC2)c1O`, the growth was -57.8% (active).
Work on `COc1ccc(-c2nc(N3CCN(C(=O)C4CCCCC4)CC3)c3c4c(sc3n2)CCCC4)cc1` yielded a growth of 44%.
With `Nc1cccc(Nc2cc(S(=O)(=O)O)c(N)c3c2C(=O)c2ccccc2C3=O)c1` the growth was 109%.
`CCCCNc1nc(NC(C)(C)C)nc(NC(C)(C)C)n1` was tested, and the growth was 47.9%.
In the case of `COc1ccc(OC)c(NC(=O)/C(C#N)=C/c2ccco2)c1`, the growth is reported as 96.6%.
With `O=c1oc2ccc(Br)cc2c(=O)n1-c1ccc(Cl)cc1F` the growth was 2.82% (active).
Compound `COc1ccc(C2=NN(/C=C3\SC(=O)NC3=Nc3ccc(F)cc3)C(c3ccc(F)cc3)C2)cc1` (stereo not drawn) has a growth of 96.9%.
With `Nc1no[n+]([O-])c1-c1nnc2c(n1)-c1ccccc1C2=O` the growth was -40.8% (active).
For `C=CCN1C(=O)/C(=c2\sc3n(c2=O)NC2C(N=3)N(CC)C(=O)N2CC)c2ccccc21` (stereo not drawn), the growth was 43.7%.
In the case of `O=C1/C(=C/c2ccc(O)cc2)COc2ccc(O)cc21`, the growth is reported as 92.2%.
With `COc1cc(/C=C/C(=O)c2c(C)nc3ccccc3c2/C=C/c2ccccc2)cc(OC)c1OC` the growth was 10.9%.
With `O=c1oc2ccc(F)cc2c(=O)n1-c1ccc(Cl)cc1F` the growth was 4.57% (active).
With `CC1(C)CC2(C)OC2C2(C1)N=NC(=Nc1ccccc1)O2` (stereo not drawn) the growth was 88.9%.
For `CCN1C(=O)N(CC)C2Nn3c(s/c(=C4\C(=O)N(C(C)C)c5ccccc54)c3=O)=NC21` (stereo not drawn), the growth was 36.6%.
For `O=c1c(-c2nc3ccccc3[nH]2)cc2ccccc2n1Cc1cn(Cc2ccc(F)cc2)nn1`, the growth was 23.5%.

Each compound was assayed on NCI-H322M lung in the same assay as above. Details: 10 µM unless noted.
`O=NN(Cc1cccnc1)C(=O)NC1CCCCC1` was tested, and the growth was 106%.
`FC(F)(F)c1cccc(CNC2CCN(CCc3ccccc3)CC2)c1` showed a growth of 84%.
In the case of `COc1ccc(CCN2C(=O)/C(=C/c3ccc(C4Oc5ccccc5C5CC(c6cccc(OC)c6)=NN54)cc3)SC2=S)cc1` (stereo not drawn), the growth is reported as 103%.
Compound `COc1cc(-c2c3c(cn2S(=O)(=O)c2ccccc2)-c2nc(N)sc2CC3)cc(OC)c1OC` has a growth of 41%.
`CCC1=C[C@@H]2CN(C1)Cc1c([nH]c3ccccc13)[C@@](C(=O)OC)(c1cc3c(cc1OC)N(C)[C@H]1[C@@](O)(C(=O)OC)[C@H](OC(C)=O)[C@]4(CC)[C@@H]5C[C@@H]5CN5CC[C@]31[C@@H]54)C2` was tested, and the growth was 49.3%.
Compound `O=C(O)CCCN1C(=O)C2C3CCC(C3)C2C1=O` (stereo not drawn) has a growth of 107%.
`CCOC(=O)CSc1c(-c2ccccc2)c2cc(Cl)ccc2[nH]c1=O` was tested, and the growth was 94.9%.
Compound `COc1ccc(C2C3=C(COC3=O)N(CCO)c3cc4c(cc32)CCC4)cc1` (stereo not drawn) has a growth of 96.2%.
`Cc1c(C(=O)OCCO)cc(-c2ccc(Cl)cc2)n1-c1ccc(Cl)cc1Cl` showed a growth of 84.3%.
With `NC1C(N)C(N)C1N` (stereo not drawn) the growth was 99.7%.
`Oc1[nH]c2ccccc2c1N=Nc1nnc2n1N=C(c1ccccc1)CS2` gave a growth of 104%.
In the case of `O=NN(C(=O)NC1CCC(C(=O)O)CC1)C1CCC(C(=O)O)CC1` (stereo not drawn), the growth is reported as 107%.
`Nc1ccc(-c2nn3c(CCC(=O)c4nc5ncccc5[nH]4)nnc3s2)c(O)c1` was tested, and the growth was 87.5%.
`CCOc1ccc2c(c1)CN(Cc1ccc(Cl)cc1)CO2` showed a growth of 69.1%.
`CCN(CC)CCCNc1ccnc2cc3ccccc3cc12` showed a growth of 76%.
In the case of `Cc1ccc2cccc(Oc3ccc(Nc4ncnc5onc(-c6ccccc6)c45)cc3)c2n1`, the growth is reported as 88.2%.
`CCCc1c(C)c2sc(=O)[nH]c2[nH]c1=O` was tested, and the growth was 111%.
With `CC(C)[C@H](NC(=O)Cn1cc(C(=O)O)nn1)C(=O)O` the growth was 99.9%.
With `CC1CCCCN1CCCNC(=O)c1ccc2c(c1)sc1nc(-c3ccc(F)cc3)cn12` (stereo not drawn) the growth was 107%.
Work on `CN(C)c1ccc(/C=C/c2ccnc3c(O)cccc23)cc1` yielded a growth of 28.7%.
`NC(=O)CSc1nc(-c2ccc(F)cc2)cc(-c2ccco2)n1` gave a growth of 99.9%.
`Clc1ccc(COc2ccc(Nc3ncnc4onc(-c5ccccc5)c34)cc2)cc1` was tested, and the growth was 82.8%.
`O=S1(=O)N(Cc2ccccc2)[C@@H](Cc2ccccc2)C2O[C@H]2[C@H](Cc2ccccc2)N1Cc1ccccc1` (stereo partly drawn) showed a growth of 84.9%.
`COc1cc(/C=C2\CN(C)C/C(=C\c3cc(CN4CCCC4)c(O)c(OC)c3)C2=O)cc(CN2CCCC2)c1O` showed a growth of 84.7%.
`COc1cc(/C=C2\CN(S(=O)(=O)c3ccccc3)C/C(=C\c3cc(CN4CCCC4)c(O)c(OC)c3)C2=O)cc(CN2CCCC2)c1O` was tested, and the growth was 21.4%.
For `COc1ccc(-c2nc(N3CCN(C(=O)C4CCCCC4)CC3)c3c4c(sc3n2)CCCC4)cc1`, the growth was 43.1%.
For `Nc1cccc(Nc2cc(S(=O)(=O)O)c(N)c3c2C(=O)c2ccccc2C3=O)c1`, the growth was 124%.
Compound `CCCCNc1nc(NC(C)(C)C)nc(NC(C)(C)C)n1` has a growth of 97.8%.
In the case of `COc1ccc(OC)c(NC(=O)/C(C#N)=C/c2ccco2)c1`, the growth is reported as 99.8%.
For `O=c1oc2ccc(Br)cc2c(=O)n1-c1ccc(Cl)cc1F`, the growth was 5.97% (active).
Compound `COc1ccc(C2=NN(/C=C3\SC(=O)NC3=Nc3ccc(F)cc3)C(c3ccc(F)cc3)C2)cc1` (stereo not drawn) has a growth of 93.7%.
Work on `Nc1no[n+]([O-])c1-c1nnc2c(n1)-c1ccccc1C2=O` yielded a growth of 74.1%.
With `C=CCN1C(=O)/C(=c2\sc3n(c2=O)NC2C(N=3)N(CC)C(=O)N2CC)c2ccccc21` (stereo not drawn) the growth was 57%.
`O=C1/C(=C/c2ccc(O)cc2)COc2ccc(O)cc21` gave a growth of 98.2%.
`COc1cc(/C=C/C(=O)c2c(C)nc3ccccc3c2/C=C/c2ccccc2)cc(OC)c1OC` showed a growth of 21%.
With `O=c1oc2ccc(F)cc2c(=O)n1-c1ccc(Cl)cc1F` the growth was 7.62% (active).
With `CC1(C)CC2(C)OC2C2(C1)N=NC(=Nc1ccccc1)O2` (stereo not drawn) the growth was 103%.
In the case of `CCN1C(=O)N(CC)C2Nn3c(s/c(=C4\C(=O)N(C(C)C)c5ccccc54)c3=O)=NC21` (stereo not drawn), the growth is reported as 61.3%.
`O=c1c(-c2nc3ccccc3[nH]2)cc2ccccc2n1Cc1cn(Cc2ccc(F)cc2)nn1` was tested, and the growth was 19.4%.
